# GPR151 activ – activators of human GPR151 | Q8TDV0 | PathHunter beta-arrestin GPR151 cells, luminescence | 650,000 compounds, 1% hits | activation, % at 11.2 µM; in the data active = activation above about 4.9%;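 also: 0% = median of compound wells and 100% = cells with positive control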
# FBW7 act – activators of human E3 ligase FBW7. Q969H0. AlphaScreen FBW7–phospho-cyclin E peptide binding, activator screen. normalized activity (activation), % at 26.1 µM. 650,000 compounds, 0.13% hits. AID 1259310; in the data active = normalized activity above about 1.9%;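 also: purified mutant Fbw7 with reduced substrate affinity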
# Target sequence (Q969H0 whole entry, looked up): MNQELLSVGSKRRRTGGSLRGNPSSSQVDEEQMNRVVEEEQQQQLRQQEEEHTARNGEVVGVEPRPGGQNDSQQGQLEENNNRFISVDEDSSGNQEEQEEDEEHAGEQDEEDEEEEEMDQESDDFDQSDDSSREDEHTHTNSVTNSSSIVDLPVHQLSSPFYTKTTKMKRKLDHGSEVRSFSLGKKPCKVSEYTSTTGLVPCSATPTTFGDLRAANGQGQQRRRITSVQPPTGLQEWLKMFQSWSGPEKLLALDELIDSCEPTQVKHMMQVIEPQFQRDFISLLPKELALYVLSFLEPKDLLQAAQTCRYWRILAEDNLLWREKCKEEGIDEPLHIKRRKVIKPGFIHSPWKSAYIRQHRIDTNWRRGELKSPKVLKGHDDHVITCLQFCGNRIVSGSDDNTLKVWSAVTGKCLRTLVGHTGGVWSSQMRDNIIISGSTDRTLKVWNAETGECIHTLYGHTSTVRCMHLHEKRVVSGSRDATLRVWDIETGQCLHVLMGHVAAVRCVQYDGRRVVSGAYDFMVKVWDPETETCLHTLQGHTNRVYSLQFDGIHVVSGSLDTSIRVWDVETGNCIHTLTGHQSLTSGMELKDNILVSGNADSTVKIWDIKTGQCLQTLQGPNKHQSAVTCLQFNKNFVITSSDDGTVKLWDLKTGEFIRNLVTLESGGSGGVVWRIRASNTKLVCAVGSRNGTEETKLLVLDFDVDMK
# TEAD-YAP inh – TEAD-YAP interaction inhibition; 640,000 compounds, 1.4% hits; inhibition, % at 9.12 µM; HEK-TIYL cells, TEAD-Gal4/YAP UAS-luciferase luminescence; in the data active = inhibition above about 32%;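 also: 0% = median of test compound wells and 100% = reference inhibitor wells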
# MITF primary – blocks human microphthalmia-associated transcription factor; O75030; 650,000 compounds, 0.91% hits; inhibition, % at 2.6 µM; AlphaScreen MITF homodimerization, bead proximity signal; AID 1259374; in the data active = inhibition above about 50%;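 also: 0% = vehicle wells with protein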
# * marks the source's active call; other numbers are inactive results; . = not tested or not shown. Most compounds without a hit are left out; they make up all but 3.4% or so of the library.
SMILES,GPR151 activ,FBW7 act,TEAD-YAP inh,MITF primary
CSC1=C(C#N)C(c2ccccc2Cl)C(C(=O)Nc2ccccc2C)=C(C)N1 (configuration not stated),-0.5,2.0*,-4.0,15.1
Cc1cccc(NC(=O)C(=O)NC2CCCCC2C)c1 (configuration not stated),2.3,-0.1,-57.9,5.5
Cc1ccc(Nc2nc(NCc3ccco3)c3ccccc3n2)cc1,0.8,-0.1,45.9*,5.5
Cc1cc2nc(SCc3cccc(Cl)c3)n(Cc3ccccc3F)c2cc1C,-1.3,0.0,7.8,-0.1
O=C(O)C1CSC(c2ccncc2)N1 (configuration not stated),1.3,-0.4,-3.2,8.4
CS(=O)(=O)N(CC(=O)N1CCN(c2ccc(F)cc2)CC1)Cc1ccc(Cl)cc1,2.3,-0.1,3.9,-6.4
CC(=NC#N)c1c(C(F)(F)F)[nH]n(-c2nc3ccccc3s2)c1=O,-7.4,0.1,41.6*,2.4
O=C(Cn1c(=O)oc2ccccc21)NCc1ccccc1Br,2.7,0.0,-5.1,2.3
COc1ccc(NC2=C(NC3CCCCC3)C(=O)c3ccccc3C2=O)cc1,1.1,-0.3,-1.6,-11.7
CCOC(=O)Nc1nc2ccc(OCC)cc2s1,-0.6,-0.1,0.7,7.9
Fc1ccc(-c2cn3nc4c(nc3n2)CCCC4)cc1,-9.6,-0.1,40.0*,3.5
CC(=O)c1cccc(Nc2c3c(nc4ccccc24)CCC3)c1,-0.1,-0.2,55.8*,-4.1
CC1(C)CC(=NNC(=O)c2n[nH]c3c2CCC3)CC(C)(C)N1,3.2,0.1,61.6*,3.6
COc1ccccc1CC(=O)Nc1cnc2cnc(-c3ccc(F)c(Cl)c3)cn12,-0.2,1.9*,-5.4,5.8
O=C(Nc1ccc(O)cc1)c1ccc(N2C(=O)c3cccc([N+](=O)[O-])c3C2=O)cc1,-1.1,0.2,34.8*,2.2
CC(=O)Nc1ccc(NC(=S)NC(=O)c2cccc(Cl)c2)cc1,1.8,0.3,-22.8,0.9
CCCOc1ccccc1C1C2=C(CCCC2=O)N(C)C2=C1C(=O)CCC2,0.4,3.0*,8.0,3.1
Cn1cnc([N+](=O)[O-])c1S(=O)CC#N (configuration not stated),-0.3,0.2,55.5*,14.4
CCN(CC)S(=O)(=O)c1ccc(N/N=C/c2ccc(O)c(OC)c2)nc1,1.6,-0.1,-5.8,7.5
Cc1ccc(NC(=O)c2scc3c2CCCC3)cc1,-2.6,0.1,29.7,-0.4
C#CC(O)(c1ccc(OC)cc1)c1ccc(OC)c2ccccc12 (configuration not stated),0.0,0.0,55.8*,0.4
Cc1ccnc(NC(=O)Cn2ncc3c2-c2ccccc2OC3)c1,-0.7,0.5,16.6,8.4
Oc1c(C(Nc2ccccn2)c2ccc3c(c2)OCO3)ccc2cccnc12 (configuration not stated),0.0,-1.1,86.6*,22.1
O=C1CCCC2=C1C(c1ccc(F)c(Oc3ccccc3)c1)Nc1ccc(C(=O)c3ccccc3)cc1N2 (configuration not stated),1.6,-0.1,8.3,2.3
CC(=O)c1cccc(NC(=O)COC(=O)c2ccc(Cl)c(N)c2)c1,-0.3,-0.1,-3.3,-2.9
SMILES,GPR151 activ,FBW7 act,TEAD-YAP inh,MITF primary
Clc1cccc(-n2ncc3c(N4CCOCC4)ncnc32)c1,-2.8,-0.1,71.3*,-16.0
O=C(NCc1cccc(C(F)(F)F)c1)c1cccc(N2CCC(N3CCOCC3)CC2)n1,1.8,-0.1,35.8*,-9.3
O=[N+]([O-])c1ccc(S(=O)(=O)Nc2cccc3ccccc23)cc1,-0.3,-0.1,12.1,17.2
Cc1cc(C)n2c(SCC(=O)N(C)CC(=O)Nc3ccc(F)cc3)nnc2n1,-2.0,0.3,-1.0,13.5
COc1ccc(C2C3=C(Nc4ncnn42)c2ccccc2OC3c2cccs2)cc1 (configuration not stated),-1.0,-0.1,-5.2,-9.3
COc1cc(Nc2ccnc(Nc3ccc(-n4ccnc4)cc3)n2)cc(OC)c1OC,2.5,0.1,51.5*,8.8
CCCCC[C@H]1O[C@H]1C/C=C\C/C=C\C/C=C\CCCC(=O)O,-2.0,.,.,-3.1
COc1ccc(-c2cc(C)nc(SCc3cccnc3)c2C#N)cc1,0.0,0.0,-9.6,8.7
COc1ccc(C(=O)N2CCN(c3cccc(C)c3C)CC2)cc1,0.7,-0.1,1.4,6.4
CCCn1c2ccccc2n2c(C(=O)OCC)c(C)nc12,0.2,-0.1,4.8,-1.1
COc1ccc(-n2ncc3c(NC(C)(C)C)ncnc32)cc1,0.9,0.0,36.1*,3.6
Cc1cnc(Nc2ccc(-n3ccnc3)cc2)nc1NCc1cccc(C(F)(F)F)c1,0.1,0.1,36.7*,-10.2
N#Cc1cccc(CSc2nc3ccncc3[nH]2)c1,-0.7,0.8,2.5,5.9
O=C(O)C1Nc2c(F)cccc2C2C=CCC12 (configuration not stated),-0.9,-0.4,8.5,78.2*
Cc1cccc(/C=C/C2=CC(C)(C)NC(=S)N2)c1,-0.2,-0.1,-10.7,-1.1
O=[N+]([O-])c1c(Cl)ccc2nsnc12,1.0,0.1,-0.8,-0.4
COC(=O)C1=C(C)N(c2ccc(Cl)c(Cl)c2)C(=O)C1,0.5,-0.2,35.5*,-14.2
COc1cccc(NC(=O)Cn2c(=O)n(C3CCCCC3)c(=O)c3cccnc32)c1,-1.8,0.0,6.6,2.7
Cc1c2c(nc3c(C(=O)NC4CCCCCCC4)cnn13)CCCC2,-0.1,-0.1,-19.4,-2.6
CCOc1cc(/C=N/NC(=O)c2cc(O)c(O)c(O)c2)ccc1O,0.9,0.3,-4.5,82.0*
O=C(Cn1ncc2c(=O)oc3ccccc3c21)N1CCN(c2cccc(Cl)c2)CC1,-0.9,1.3,41.1*,12.2
Cc1nc2ccccn2c1-c1csc(Nc2ccc(N)cc2)n1,0.2,-0.5,53.8*,6.1
Cn1c2c(c(=O)n(C)c1=O)C(C(F)(F)F)(C(F)(F)F)N=C(c1ccc(Cl)cc1)N2,0.8,0.3,93.5*,-7.3
O=C(CSc1ncccc1C(=O)NCc1cccnc1)Nc1ccc(Br)cc1F,-1.5,0.6,1.6,1.4
O=C(Cc1ccccc1)Nc1ccc(N2C(=O)c3ccc4c5c(ccc(c35)C2=O)CC4)cc1,1.3,-0.1,43.2*,-1.1
SMILES,GPR151 activ,FBW7 act,TEAD-YAP inh,MITF primary
CN1CCCCC1C(=O)N/N=C/c1c(O)ccc2ccccc12 (configuration not stated),1.8,-0.1,78.1*,83.9*
CCN=C(Nc1cccc(Cl)c1)SC1CC(=O)N(c2ccc(C(=O)O)cc2)C1=O (configuration not stated),-0.3,0.1,12.3,13.6
O=c1[nH]c(=S)n(Cc2ccco2)c(O)c1/C=C1\C=CC=N1,0.8,-1.4,-2.9,100.9*
CSCCC(NC(N)=O)C(=O)NNC(=O)Cc1nc2ccccc2n1C (configuration not stated),-1.1,0.3,2.3,11.3
COc1ccc(C(=O)N2CCN(Cc3ccc(SC)cc3)CC2)cc1,-1.7,-0.1,42.8*,36.6
CCCCOc1ccc(C(=O)Nc2nnc(CC)s2)cc1,-0.7,-0.1,-3.1,6.7
O=C(CCl)Nc1ccc(Cl)c([N+](=O)[O-])c1,-0.2,0.0,73.9*,-6.1

# Screening results as filed in PubChem.
